Results published in PubChem BioAssay (NCATS).
Results filed as inconclusive are left out. A call without a number means that no potency is given here. Calls of active or inactive are those of the source. Calls follow the shape of the dose curve; as a rule, active = well fitted inhibition curve with a large enough effect; inconclusive = small, poorly fitted or top-dose-only effect; inactive = flat fitted curve, though single readings scatter.

system: JCK; assay: qHTS profiling for inhibitors of Plasmodium falciparum proliferation (AID 504749); also: nearly all actives have a fitted effect of over 60% in size; details: P. falciparum in erythrocytes, SYBR Green DNA, 72 h; series mostly up to 28.7 µM
Method in brief: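 SYBR Green fluorescence of parasite DNA, read after lysis and overnight dark incubation, measured growth over 72 h in erythrocyte culture at 0.3% parasitemia and 2.5% hematocrit. Data normalised to DMSO and 0.29 uM artemisinin, with plate-drift correction.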
Potency is read from the fitted curve at half-maximal effect.

Row | Structure (SMILES) | Potency
1 | CCCCCCCCCCCCCCCC(=O)OC[C@H](O)[C@H]1OC[C@@H](O)[C@@H]1O | inactive
2 | C[C@H]1OC(OC2C(O)[C@@H](O)C(OC3C(O)[C@@H](O)C(O)O[C@@H]3CO)O[C@@H]2CO)[C@H](O)C(O)C1N[C@H]1C=C(CO)[C@@H](O)[C@H](O)C1O (stereo partly specified) | inactive
3 | CCN(CC)CC(=O)Nc1c(C)cc(C)cc1C | inactive
4 | CC(=O)N[C@H]1[C@H](O[C@@H]2c3ccc(c(Cl)c3)Oc3cc4cc(c3O[C@@H]3O[C@H](CO)[C@@H](O)[C@H](O)C3C)Oc3ccc(cc3Cl)C[C@H]3NC(=O)[C@@H](N)c5ccc(O)c(c5)Oc5cc(O)cc(c5)[C@H](NC3=O)C(=O)N[C@H]4C(=O)N[C@H]3C(=O)N[C@@H]2C(=O)N[C@@H](C(=O)O)c2cc(O)cc(O[C@H]4O[C@H](CO)[C@@H](O)C(O)[C@@H]4O)c2-c2cc3ccc2O)O[C@H](CO)[C@@H](O)[C@@H]1O (stereo partly specified) | inactive
5 | NC(=O)c1ncn(C2OC(CO)C(O)C2O)c1N (stereo unspecified) | inactive
6 | CC1(Cn2ccnn2)[C@H](C(=O)O)N2C(=O)C[C@H]2S1(=O)=O (stereo partly specified) | inactive
7 | CN(C)CC/C=C1\c2ccccc2COc2ccc(CC(=O)O)cc21 | inactive
8 | CCCC(=O)O[C@]1(C(=O)COC(C)=O)CC[C@H]2C3C[C@H](F)C4=CC(=O)C=CC4(C)[C@@]3(F)[C@@H](O)CC21C (stereo partly specified) | inactive
9 | OCCN1CC(O)C(O)C(O)C1CO (stereo unspecified) | inactive
10 | CC(CCC(=O)O)C1CCC2C3C(=O)C[C@@H]4CC(=O)CC[C@@]4(C)C3CC(=O)[C@]12C (stereo partly specified) | inactive
11 | C[n+]1c2cc(N)ccc2cc2ccc(N)cc21 | 794 nM (active)
